{"source": "PubChem BioAssay AID1963319", "about": "(National Center for Advancing Translational Sciences (NCATS), 2024)", "note": "The whole screen tested about 1,300 compounds, of which about 120 (9.2%) were called active. Another 35% or so got no clear call; they are omitted. Calls come from the whole dose curve; as a rule, active = well fitted activation curve with a large enough effect; inconclusive = small, poorly fitted or top-dose-only effect; inactive = flat fitted curve, though single readings scatter. Not all results are given here. Entries that show only a call come without a potency. Potency is the fitted concentration of half-maximal effect."}
{"target": "Luciferin 4-monooxygenase (Photinus pyralis) (UniProt P08659)", "sequence (P08659 whole entry, looked up)": "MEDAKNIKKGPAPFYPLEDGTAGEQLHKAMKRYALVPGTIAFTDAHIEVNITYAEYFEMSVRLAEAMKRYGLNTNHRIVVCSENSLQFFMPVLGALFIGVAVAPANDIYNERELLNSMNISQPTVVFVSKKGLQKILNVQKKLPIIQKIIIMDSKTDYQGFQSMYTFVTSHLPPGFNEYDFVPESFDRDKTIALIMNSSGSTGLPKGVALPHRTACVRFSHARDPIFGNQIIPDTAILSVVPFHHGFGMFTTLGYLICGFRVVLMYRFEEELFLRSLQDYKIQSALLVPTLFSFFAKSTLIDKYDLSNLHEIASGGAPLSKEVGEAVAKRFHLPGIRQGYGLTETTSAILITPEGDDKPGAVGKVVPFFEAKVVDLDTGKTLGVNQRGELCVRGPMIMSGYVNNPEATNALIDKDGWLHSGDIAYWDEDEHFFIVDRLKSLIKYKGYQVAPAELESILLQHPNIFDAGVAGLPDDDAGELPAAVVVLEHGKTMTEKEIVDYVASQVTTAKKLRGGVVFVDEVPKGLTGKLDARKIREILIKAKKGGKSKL", "test": "Firefly luciferase (FLuc-C-HiBiT) SDR gain of signal screen - plus ATP;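 note: signal reports ligand binding via conformational change of the enzyme rather than luciferase catalysis; nearly all actives have a fitted effect of over 55% in size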", "settings": "purified FLuc-C-HiBiT + ATP, HiBiT complementation luminescence; series mostly up to 32.7 µM", "source_text": "PI: James Inglese Ph.D. National Center for Advancing Translational Sciences (NCATS), National Institute of Health (NIH), Maryland Discovery and optimization of novel protein-binding ligands underlies many of the methods and applications of biology, drug discovery, clinical diagnostics, and environmental toxicology. Assays for detecting the interaction of, for example, a molecule with a macromolecular target also referred to here as the target of interest (TOI) is dependent on a compatible output technology. Depending on the nature and knowledge surrounding the TOI, whether a receptor, enzyme, regulatory subunit or scaffold, or a sequence-defined nucleic acid folded into a complex tertiary structure, assay strategies can vary widely. Here we exploit ligand-biased changes in the structural dynamics of the target protein to control reporter alpha complementation allowing a non-competitive, non-functional, non-separation measure of ligand-target interaction. […] Using a chemical library of >1,200 compounds enriched for scaffolds known to be associated with the inhibition of firefly luciferase (FLuc) activity (PubChem AIDs 2309) we first illustrate and compare the Structural Dynamics Response (SDR) assay vs. the standard functional FLuc enzyme assay (2). Secondly, we show the specificity and sensitivity of the SDR for the Abelson tyrosine kinase (ABL1) compared to the serine/threonine protein kinase A, using an enriched chemical library of 128 compounds selected, in part, for activity annotated with ABL1 kinase activity using the Pharos database (3). References: (1) A. S. Dixon et al., NanoLuc Complementation Reporter Optimized for Accurate Measurement of Protein Interactions in Cells. ACS Chem Biol 11, 400-408 (2016). […] Chemistry & Biology, 19, 1060 - 1072 (2012). (3) K. J. Kelleher et al., Pharos 2023: an integrated resource for the understudied human proteome. Nucleic Acids Res 51, D1405-D1416 (2023).\n1. Reagent. Dispense 4 uL FLuc-C-HiBiT enzyme-buffer solution per well at a final enzyme concentration of 10 nM with or without 10 uM ATP into columns 2-48 of white, solid bottom medium bind 1536-well plates (Greiner Bio-One) by BioRaptr 2. Dispense respective buffer without enzyme at 4 uL/well in column 1 of assay plates. 2. Compounds. Library compounds and PTC124 control added at 23 nL per well, transfer by Pin Tool. 3. Incubation. Incubate enzyme and compounds at room temperature for >30 min, protect from light. 4. Reagent. (SDR assay) Add 3 uL/well of Nano-Glo HiBiT reagent (Promega) to assay plates for SDR assay with ATP. 5. Incubation. Incubate enzyme and substrate or detection reagent at room temperature for 5-10 min, protect from light. 6. Detector. HiBiT SDR assay measured using CCD-based camera (ViewLux) with settings as follows: Exposure, 1 sec; Gain, High; Speed, Slow; Binning, 2X. REFERENCES: Inglese J, Shamu CE and Guy RK, Reporting data from high throughput screening of small molecule libraries, Nature Chemical Biology, 2007, 3(8): 438-441. doi.org/10.1038/nchembio0807-438."}
{"smiles": "Cc1ccc(C(=O)Nc2ccc(-c3nc4ccccc4s3)c(O)c2)cc1", "Potency": "inactive"}
{"smiles": "C[S+](=O)([O-])CCn1ncc2cc(OCc3cccc(-c4ccccc4)c3)ccc21", "Potency": "inactive"}
{"smiles": "O=C(Nc1ccccc1)c1nc2c(o1)CCN(Cc1cccc(Cl)c1)CC2", "Potency": "inactive"}
{"smiles": "COc1ccc(CC(=O)Nc2ccc(-c3nc4ccccc4s3)c(C)c2)cc1", "Potency": "inactive"}
{"smiles": "Cc1ccc2cc(CN3CCN(CC(N)=O)CC3)c(-c3cccs3)nc2c1", "Potency": "inactive"}
{"smiles": "Cc1nn(-c2ccc(C(C)C)cc2)c(C)c1[C@@H]1C=C[C@@H](NC(=S)NCC(C)C)C1", "Potency": "inactive"}
{"smiles": "O=C(CSc1ccc(F)cc1)Nc1ccccc1-c1nc2ccccc2s1", "Potency": "inactive"}
{"smiles": "Cc1cc(C)n(CCC(=O)N2CCC(Cc3noc(C4CC4)n3)C2)n1", "note": "(centres undefined)", "Potency": "inactive"}
{"smiles": "Cc1ccc(Nc2c(-c3ccc(N(C)C)cc3)nc3nc[nH]n23)cc1", "Potency": "inactive"}
{"smiles": "CC(=O)c1nn(-c2ccc(OC(F)(F)F)cc2)nc1Nc1ccccc1", "Potency": "inactive"}
{"smiles": "O=C(COc1ccc(Cl)cc1)Nc1ccc(-c2nc3cc(Cl)ccc3o2)c(O)c1", "Potency": "inactive"}
{"smiles": "CN1c2cc(C(=O)Nc3ccccc3)ccc2C(=O)N2CCCCCC21", "note": "(centres undefined)", "Potency": "inactive"}
{"smiles": "CCOC(=O)C1CCN(C(=O)c2cccc3c2CCN3C(=O)Nc2ccccc2)CC1", "Potency": "3.13 µM (active)"}
{"smiles": "CCc1cccc(NC(=O)c2cc(-c3ccccc3)n[nH]2)c1", "Potency": "inactive"}
{"smiles": "Oc1cccc(-c2cc3c(cn2)CN(Cc2cccnc2)CCN3)c1", "Potency": "inactive"}
{"smiles": "CC(C)C(=O)Nc1cc(-c2nc3ccccc3s2)ccc1Cl", "Potency": "inactive"}
{"smiles": "Cc1nn(-c2ccc(C(C)C)cc2)c(C)c1[C@@H]1C=C[C@@H](NC(=O)Nc2ccccc2)C1", "Potency": "inactive"}
{"smiles": "Cc1cccc(-c2cccc(NC(=O)C3CCCN(C(=O)CC(F)(F)F)C3)c2)c1", "note": "(centres undefined)", "Potency": "inactive"}
{"smiles": "COc1cccc(-c2nc3ccc(-c4ccc5c(c4)OCO5)cc3o2)c1OC", "Potency": "inactive"}
{"smiles": "COc1ccccc1OC1(C(=O)O)CCN(c2ncnc3nc[nH]c23)CC1", "Potency": "inactive"}
{"smiles": "OCc1cccc(-c2cc3c(cn2)CN(Cc2ccccc2)CCN3)c1", "Potency": "inactive"}
{"smiles": "OCCN1CCN(c2nc(N3CCCCC3)c3cnn(-c4ccc(Cl)cc4)c3n2)CC1", "Potency": "inactive"}
{"smiles": "Cc1ccc(-c2nnc(SCc3ccccc3C)o2)cc1", "Potency": "inactive"}
{"smiles": "CCNC(=O)C1C(c2cccc(NC(=O)c3ccc(OC)cc3)c2)OC(=O)N1Cc1ccc(C)cc1", "note": "(centres undefined)", "Potency": "3.94 µM (active)"}
{"smiles": "Cc1nn(-c2ccc(C(C)C)cc2)c(C)c1[C@@H]1C=C[C@@H](NC(=O)CC2(CC(=O)O)CCCC2)C1", "Potency": "inactive"}
{"smiles": "CNc1nc(C(=O)NCc2ccc3[nH]c(-c4ccc(F)cc4)c(C)c3c2)cs1", "Potency": "inactive"}
{"smiles": "OC1(CN2CCCCC2)CCN(c2nc3ccccc3s2)C1", "note": "(centres undefined)", "Potency": "inactive"}
{"smiles": "CC(=O)c1ccc(NC(=O)CSc2nnc(NC(=O)Nc3ccccc3)s2)cc1", "Potency": "inactive"}
{"smiles": "CC(=O)Nc1ccc(NC(=O)CCCc2nc(-c3ccc(C(C)(C)C)cc3)no2)cc1", "Potency": "inactive"}
{"smiles": "COc1ccc(-c2cc(N3CCCC(NC(=O)c4ccsc4)C3)n[nH]2)cc1", "note": "(centres undefined)", "Potency": "inactive"}
{"smiles": "Cc1nn(-c2ccc(C(C)(C)C)cc2)c(C)c1[C@@H]1C=C[C@@H](NC(=O)c2ccco2)C1", "Potency": "inactive"}
{"smiles": "CC(=O)Oc1ccccc1C(=O)Nc1ccc(-c2nc3ccc(C)cc3s2)cc1", "Potency": "inactive"}
{"smiles": "CN1CCN(C[C@@H]2CN(C(=O)CCCc3ccccc3)C[C@@H]2CO)CC1", "Potency": "inactive"}
{"smiles": "O=C(/C=C/c1ccccc1)Nc1cc(-c2nc3cc(Cl)ccc3o2)ccc1Cl", "Potency": "inactive"}
{"smiles": "COc1ccc(C(=O)Nc2onc3c2CCCC3)cc1", "Potency": "3.94 µM (active)"}
{"smiles": "Fc1ccc(Nc2nc(-c3ccccc3F)no2)cc1", "Potency": "inactive"}
{"smiles": "Cc1cccc(C(=O)Nc2ccc(-c3nc4ccccc4s3)c(C)c2)c1", "Potency": "inactive"}
{"smiles": "Cc1ccc(Cl)cc1-n1ncc2c(N3CCC(C(N)=O)CC3)ncnc21", "Potency": "inactive"}
{"smiles": "COc1ccc(-c2nc3ccccc3s2)cc1NC(=O)COc1ccccc1C", "Potency": "inactive"}
{"smiles": "O=C(NC1CCN(c2cc(-c3ccc(F)cc3)[nH]n2)C1)c1cc2ccccc2[nH]1", "note": "(centres undefined)", "Potency": "inactive"}
{"smiles": "Cc1ccc(-c2nc(C(=O)N(C)Cc3ccccc3)no2)cc1", "Potency": "inactive"}
{"smiles": "COc1cc(F)ccc1-c1ccc(COc2ccc3c(cnn3CCC(=O)O)c2)cc1", "Potency": "inactive"}
{"smiles": "Oc1ccc(-c2nc(C3CC3)nc3c2CCN(Cc2cccc(F)c2)CC3)cc1", "Potency": "inactive"}
{"smiles": "OCC1CCCN(c2ncnc3c2cnn3-c2ccccc2)C1", "note": "(centres undefined)", "Potency": "0.785 µM (active)"}
